The nature of experiment [1]: NCI Yeast Anticancer Drug Screen. Data for the rad50 strain (AID 155).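 Further: 0% = growth of vehicle-only cultures of the same strain.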 The settings on record: S. cerevisiae rad50 strain growth inhibition, hits give high values. Summed up:
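DNA repair mutant yeast, compound exposure, growth read-out; inhibition is taken relative to vehicle.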

Experiment [2] in a line: NCI Yeast Anticancer Drug Screen. Data for the mec2-1 strain (AID 157). The settings on record: S. cerevisiae mec2-1 strain, hits give high values. A digest of the protocol:
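Test agents were screened against the mec2-1 yeast strain, with defined DNA repair or cell cycle alteration. Growth was scored as inhibition against vehicle-only controls.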

Experiment [3] is described as follows: NCI Yeast Anticancer Drug Screen. Data for the sgs1 mgt1 strain (AID 161).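 Further: 0% = growth of cultures given vehicle only.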 As to conditions: S. cerevisiae sgs1 mgt1 strain, hits give high values. Summed up:
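Inhibition of yeast growth, normalised to vehicle-treated controls, is reported for a strain bearing genetic alterations in DNA damage repair.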

Experiment [4] is described as follows: NCI Yeast Anticancer Drug Screen. Data for the cln2 rad14 strain (AID 165).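 Further: 0% = growth equal to vehicle treated cultures.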 The settings on record: S. cerevisiae cln2 rad14 strain, hits give high values. Summed up: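 Growth of compound-exposed yeast (cln2 rad14 genotype) measured and expressed as inhibition relative to vehicle.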
A short description of experiment [5]: NCI Yeast Anticancer Drug Screen. Data for the bub3 strain (AID 167). As to conditions: S. cerevisiae bub3 mutant strain, hits give high values. A digest of the protocol:
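In this screen, a yeast mutant lacking normal mitotic checkpoint function is challenged with compound. Relative growth versus vehicle gives the inhibition value.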

Experiment [6] is described as follows: NCI Yeast Anticancer Drug Screen. Data for the mlh1 rad18 strain (AID 175). The settings on record: S. cerevisiae mlh1 rad18 strain growth inhibition, hits give high values. A digest of the protocol:
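In this whole-cell yeast screen, a strain with altered DNA damage repair is challenged with compound, and its growth is measured against matched vehicle-treated controls.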

[7] abbreviates: at 5.0 µM (retest, dose inferred, filed as 0.5).
[8] abbreviates: at 50.0 µM (retest, dose inferred, filed as 5.0).

Compounds without any hit were thinned out: in the full panel of roughly 79,000, 15% have a hit. Values without a mark were called inactive. The source made the active and inactive calls. No stated cut-off is given here; in the data, active means growth inhibition above about 70%; inactive means the rest.

Turning to `CCCCN(CCCC)C(=O)c1ccc(Cl)cc1Cl`, the growth inhibition in experiment [1] (setting [7]) was 7%; in experiment [1] (setting [8]), 97% (active); in experiment [1] (at 50.0 µM) it was 98.5% (active); in experiment [2] (setting [7]), 7%; in experiment [2] (setting [8]) it was 98% (active); in experiment [2] (at 50.0 µM), 97.7% (active). Moreover, the growth inhibition in experiment [3] (setting [7]) was 6%; in experiment [3] (setting [8]), 97% (active); in experiment [3] (at 50.0 µM), 98.4% (active); in experiment [4] (setting [7]), 11%; in experiment [4] (setting [8]), 87% (active); in experiment [4] (at 50.0 µM), 96.2% (active). In addition, the growth inhibition in experiment [5] (setting [7]) is 26%; in experiment [5] (setting [8]) it was 90% (active); in experiment [5] (at 50.0 µM), 96.5% (active); in experiment [6] (setting [7]), 13%; in experiment [6] (setting [8]), 97% (active); in experiment [6] (at 50.0 µM), 98.3% (active).
For the compound `CCOC(=O)/C(=C\c1cccc([N+](=O)[O-])c1)C(C)=O`, the growth inhibition in experiment [1] (setting [7]) is 36%; in experiment [1] (setting [8]), 98% (active); in experiment [1] (at 50.0 µM), 93.2% (active); in experiment [2] (setting [7]) it was 24%; in experiment [2] (setting [8]), 99% (active); in experiment [2] (at 50.0 µM) it was 94.8% (active). For the same compound, the growth inhibition is 33% in experiment [3] (setting [7]); 99% (active) in experiment [3] (setting [8]); 93.2% (active) in experiment [3] (at 50.0 µM); 27% in experiment [4] (setting [7]); 98% (active) in experiment [4] (setting [8]); 90.5% (active) in experiment [4] (at 50.0 µM). Further, the growth inhibition is 62% in experiment [5] (setting [7]); 99% (active) in experiment [5] (setting [8]); 92% (active) in experiment [5] (at 50.0 µM); 41% in experiment [6] (setting [7]); 99% (active) in experiment [6] (setting [8]); 92.3% (active) in experiment [6] (at 50.0 µM).
In the case of `CCOc1ccc2c(c1)CCC1C2CCC2(C)CC(O)CC12` (stereo not given), the growth inhibition in experiment [1] (setting [7]) was 11%; in experiment [1] (setting [8]), 98% (active); in experiment [1] (at 50.0 µM), 97.7% (active); in experiment [2] (setting [7]), 3%; in experiment [2] (setting [8]), 67%; in experiment [2] (at 50.0 µM), 97.5% (active). In addition, the growth inhibition in experiment [3] (setting [7]) was 22%; in experiment [3] (setting [8]), 99% (active); in experiment [3] (at 50.0 µM), 54%; in experiment [4] (setting [7]), -18%; in experiment [4] (setting [8]) it was 82% (active); in experiment [4] (at 50.0 µM) it was 98.6% (active). Also, the growth inhibition in experiment [5] (setting [7]) is -4%; in experiment [5] (setting [8]) it was -3%; in experiment [5] (at 50.0 µM), 98.1% (active); in experiment [6] (setting [7]), 14%; in experiment [6] (setting [8]), 99% (active); in experiment [6] (at 50.0 µM), 98.6% (active).
As to `Cc1ccc(NN(C)c2ccc(C)cc2)cc1`, the growth inhibition in experiment [1] (setting [7]) is -4%; in experiment [1] (setting [8]) it was 2%; in experiment [1] (at 50.0 µM), 34.3%; in experiment [2] (setting [7]), -1%; in experiment [2] (setting [8]), -8%; in experiment [2] (at 50.0 µM), 16.1%. Further, the growth inhibition in experiment [3] (setting [7]) was -4%; in experiment [3] (setting [8]), -10%; in experiment [3] (at 50.0 µM), -11.4%; in experiment [4] (setting [7]), 5%; in experiment [4] (setting [8]) it was -4%; in experiment [4] (at 50.0 µM), 13.4%. The growth inhibition is 9% in experiment [5] (setting [7]); 18% in experiment [5] (setting [8]); 27.6% in experiment [5] (at 50.0 µM); -3% in experiment [6] (setting [7]); 1% in experiment [6] (setting [8]); 3.1% in experiment [6] (at 50.0 µM).
Take `Cc1c2cc[n+](C)cc2c(COC2OC(CO)C(O)C2O)c2c3ccccc3n(C)c12` (stereo not given): the growth inhibition was 23% in experiment [1] (setting [7]); 44% in experiment [1] (setting [8]); 65% in experiment [1] (at 50.0 µM); 10% in experiment [2] (setting [7]); 10% in experiment [2] (setting [8]); 23.6% in experiment [2] (at 50.0 µM). In addition, the growth inhibition in experiment [3] (setting [7]) is -12%; in experiment [3] (setting [8]) it was 23%; in experiment [3] (at 50.0 µM) it was 17.9%; in experiment [4] (setting [7]), 19%; in experiment [4] (setting [8]), 24%; in experiment [4] (at 50.0 µM), 18.1%. The growth inhibition in experiment [5] (setting [7]) was 12%; in experiment [5] (setting [8]), 14%; in experiment [5] (at 50.0 µM), 28.1%; in experiment [6] (setting [7]) it was 13%; in experiment [6] (setting [8]), 14%; in experiment [6] (at 50.0 µM) it was 23.2%.
Consider `Cc1cc(SCC(=O)c2ccccc2)cc(C)[o+]1`, for which the growth inhibition in experiment [1] (setting [7]) is -4%; in experiment [1] (setting [8]) it was 82% (active); in experiment [1] (at 50.0 µM), 92% (active); in experiment [2] (setting [7]), -5%; in experiment [2] (setting [8]), 80% (active); in experiment [2] (at 50.0 µM), 95.6% (active). Further, the growth inhibition in experiment [3] (setting [7]) is -7%; in experiment [3] (setting [8]), 44%; in experiment [3] (at 50.0 µM), 56.4%; in experiment [4] (setting [7]) it was -6%; in experiment [4] (setting [8]), 1%; in experiment [4] (at 50.0 µM), 17.6%. Also, the growth inhibition in experiment [5] (setting [7]) was 0%; in experiment [5] (setting [8]) it was 86% (active); in experiment [5] (at 50.0 µM), 97.9% (active); in experiment [6] (setting [7]) it was 1%; in experiment [6] (setting [8]), 69%; in experiment [6] (at 50.0 µM), 95.4% (active).
Regarding `COc1ccc(/C(Cl)=C(\c2ccc(OCCN(C)C)cc2)c2ccc(OC(=O)C(C)(C)C)cc2)cc1`, the growth inhibition in experiment [1] (setting [7]) is 23%; in experiment [1] (setting [8]) it was 23%; in experiment [1] (at 50.0 µM) it was 91.8% (active); in experiment [2] (setting [7]), 17%; in experiment [2] (setting [8]), 17%; in experiment [2] (at 50.0 µM), 92% (active). The growth inhibition was 18% in experiment [3] (setting [7]); 18% in experiment [3] (setting [8]); 92.3% (active) in experiment [3] (at 50.0 µM); 10% in experiment [4] (setting [7]); 10% in experiment [4] (setting [8]); 60.4% in experiment [4] (at 50.0 µM). Further, the growth inhibition in experiment [5] (setting [7]) is 20%; in experiment [5] (setting [8]), 20%; in experiment [5] (at 50.0 µM) it was 89.4% (active); in experiment [6] (setting [7]), 1%; in experiment [6] (setting [8]), 1%; in experiment [6] (at 50.0 µM), 90% (active).
Consider `Oc1cc(Br)cc2cccnc12`, for which the growth inhibition in experiment [1] (setting [7]) is 99% (active); in experiment [1] (setting [8]) it was 99% (active); in experiment [1] (at 50.0 µM), 87.7% (active); in experiment [2] (setting [7]), 98% (active); in experiment [2] (setting [8]) it was 99% (active); in experiment [2] (at 50.0 µM), 92% (active). The growth inhibition is 98% (active) in experiment [3] (setting [7]); 99% (active) in experiment [3] (setting [8]); 84.3% (active) in experiment [3] (at 50.0 µM); 99% (active) in experiment [4] (setting [7]); 99% (active) in experiment [4] (setting [8]); 89.5% (active) in experiment [4] (at 50.0 µM). For the same compound, the growth inhibition was 99% (active) in experiment [5] (setting [7]); 99% (active) in experiment [5] (setting [8]); 88.7% (active) in experiment [5] (at 50.0 µM); 99% (active) in experiment [6] (setting [7]); 99% (active) in experiment [6] (setting [8]); 83.8% (active) in experiment [6] (at 50.0 µM).
Turning to `OC(CC(O)(C(F)(F)Cl)C(F)(F)Cl)c1ccccc1` (stereo not given), the growth inhibition in experiment [1] (setting [7]) was 31%; in experiment [1] (setting [8]) it was 66%; in experiment [1] (at 50.0 µM) it was 88.1% (active); in experiment [2] (setting [7]), 10%; in experiment [2] (setting [8]), 62%; in experiment [2] (at 50.0 µM) it was 90.7% (active). For the same compound, the growth inhibition in experiment [3] (setting [7]) was 42%; in experiment [3] (setting [8]), 72% (active); in experiment [3] (at 50.0 µM) it was 92.1% (active); in experiment [4] (setting [7]), 35%; in experiment [4] (setting [8]) it was 58%; in experiment [4] (at 50.0 µM), 85.8% (active). Besides, the growth inhibition in experiment [5] (setting [7]) was 37%; in experiment [5] (setting [8]), 69%; in experiment [5] (at 50.0 µM), 88.6% (active); in experiment [6] (setting [7]), 26%; in experiment [6] (setting [8]) it was 59%; in experiment [6] (at 50.0 µM) it was 89.3% (active).
As to `c1ccc(SSc2ccccc2)cc1`, the growth inhibition in experiment [1] (setting [7]) is -6%; in experiment [1] (setting [8]), 64%; in experiment [1] (at 50.0 µM), 47.3%; in experiment [2] (setting [7]), -38%; in experiment [2] (setting [8]), 18%; in experiment [2] (at 50.0 µM) it was 20.7%. In addition, the growth inhibition in experiment [3] (setting [7]) was 0%; in experiment [3] (setting [8]), 25%; in experiment [3] (at 50.0 µM) it was 77% (active); in experiment [4] (setting [7]), 1%; in experiment [4] (setting [8]), 3%; in experiment [4] (at 50.0 µM), 18.9%. The growth inhibition in experiment [5] (setting [7]) was 38%; in experiment [5] (setting [8]), 20%; in experiment [5] (at 50.0 µM), 26.7%; in experiment [6] (setting [7]) it was -2%; in experiment [6] (setting [8]) it was 50%; in experiment [6] (at 50.0 µM) it was 87.7% (active).

Values taken from PubChem BioAssay (NCI).
